This note sets out measurements from PMC7862700, “An all-to-all approach to the identification of sequence-specific readers for epigenetic DNA modifications on cytosine”.

What all share (experiment): DAPPL (digital affinity profiling via proximity ligation, sequencing); 10 mM Tris-HCl pH 7.5, 50 mM NaCl, 1 mM DTT, 4% glycerol, room temperature, 30 min; GST-TFs on glutathione beads, 16-mer random dsDNA library, 0.1% formaldehyde crosslink after washing; high values mean tight binding
Holding throughout (conditions): protein: recombinant; tags: N-terminal GST; dsDNA, one strand shown

One experiment deals with T1, ELK1 (Homo sapiens, UniProt P19419 1-428).
T1 sequence: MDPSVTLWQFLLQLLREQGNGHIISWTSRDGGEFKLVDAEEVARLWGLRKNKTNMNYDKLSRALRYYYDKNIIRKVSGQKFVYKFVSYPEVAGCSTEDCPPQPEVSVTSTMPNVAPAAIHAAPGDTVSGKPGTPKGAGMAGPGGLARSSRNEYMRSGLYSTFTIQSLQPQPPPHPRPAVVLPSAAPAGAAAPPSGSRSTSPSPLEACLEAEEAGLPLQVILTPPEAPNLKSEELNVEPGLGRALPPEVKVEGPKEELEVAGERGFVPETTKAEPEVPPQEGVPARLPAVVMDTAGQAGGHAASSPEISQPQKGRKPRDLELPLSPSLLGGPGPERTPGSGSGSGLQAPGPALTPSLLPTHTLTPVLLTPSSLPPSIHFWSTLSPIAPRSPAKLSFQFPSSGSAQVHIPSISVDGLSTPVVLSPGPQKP
The method, boiled down:
(§1)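 A tag-only sample was pooled with DNA-barcoded human transcription factors that had been expressed in yeast as GST fusions and captured on glutathione beads. The pools were incubated for 30 min at room temperature with 200 nmole of a random double-stranded 16-mer DNA library in Tris/NaCl/DTT/glycerol buffer, then washed, crosslinked with 0.1% formaldehyde, proximity-ligated (BsaI/T4 ligase, 1 h, 37 °C), PCR-amplified and sequenced on an Illumina NextSeq500. Binding signal is each hexamer's read frequency for a factor divided by its frequency for the tag-only sample.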

For a further experiment, the target named is T2, EHF (Homo sapiens, UniProt Q9NZC4 1-300).
T2 sequence: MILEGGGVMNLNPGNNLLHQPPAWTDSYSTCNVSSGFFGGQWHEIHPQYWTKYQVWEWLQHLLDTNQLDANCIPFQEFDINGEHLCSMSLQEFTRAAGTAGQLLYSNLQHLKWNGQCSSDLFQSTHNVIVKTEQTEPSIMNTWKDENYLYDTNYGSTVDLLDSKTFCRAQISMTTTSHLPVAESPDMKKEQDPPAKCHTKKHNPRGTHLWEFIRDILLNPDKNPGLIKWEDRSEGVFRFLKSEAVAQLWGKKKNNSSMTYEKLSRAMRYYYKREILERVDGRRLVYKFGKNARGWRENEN
The method, boiled down: as §1

Another experiment concerns the target ETV5 (Homo sapiens, UniProt P41161 1-510). In short, it runs like this:
as §1

Another experiment addresses T3, ELK4 (Homo sapiens, UniProt P28324-2 1-405).
T3 sequence: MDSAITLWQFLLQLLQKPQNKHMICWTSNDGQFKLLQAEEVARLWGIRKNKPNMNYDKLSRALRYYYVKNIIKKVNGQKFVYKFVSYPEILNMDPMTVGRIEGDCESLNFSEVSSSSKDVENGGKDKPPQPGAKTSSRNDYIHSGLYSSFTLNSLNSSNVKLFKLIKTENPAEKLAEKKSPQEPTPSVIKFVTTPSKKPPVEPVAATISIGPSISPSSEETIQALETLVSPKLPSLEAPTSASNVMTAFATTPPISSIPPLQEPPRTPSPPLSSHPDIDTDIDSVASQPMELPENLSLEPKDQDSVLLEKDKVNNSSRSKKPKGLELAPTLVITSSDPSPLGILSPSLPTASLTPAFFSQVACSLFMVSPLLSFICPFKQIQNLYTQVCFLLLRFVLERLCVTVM
In short, it runs like this: as §1

A further experiment has as its target T4, ERF (Homo sapiens, UniProt P50548 1-548).
T4 sequence: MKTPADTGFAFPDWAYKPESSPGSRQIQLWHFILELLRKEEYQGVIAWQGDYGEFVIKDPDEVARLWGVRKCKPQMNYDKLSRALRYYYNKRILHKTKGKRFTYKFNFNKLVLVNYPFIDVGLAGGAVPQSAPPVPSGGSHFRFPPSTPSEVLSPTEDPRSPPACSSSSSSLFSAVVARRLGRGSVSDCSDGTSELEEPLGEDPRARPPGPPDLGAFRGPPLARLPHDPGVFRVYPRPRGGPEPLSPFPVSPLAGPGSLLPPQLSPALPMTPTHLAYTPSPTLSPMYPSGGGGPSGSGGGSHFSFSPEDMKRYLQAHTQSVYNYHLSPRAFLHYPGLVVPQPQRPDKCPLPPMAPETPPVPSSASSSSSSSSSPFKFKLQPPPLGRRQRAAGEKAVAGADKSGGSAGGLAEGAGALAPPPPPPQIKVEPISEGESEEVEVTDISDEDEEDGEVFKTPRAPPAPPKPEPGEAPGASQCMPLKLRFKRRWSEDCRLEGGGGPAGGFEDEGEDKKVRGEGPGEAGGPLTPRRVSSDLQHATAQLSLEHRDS
In short, it runs like this:
as §1

For the next experiment, the target named is T5, ETV3 (Homo sapiens, UniProt P41162-2 1-143).
T5 sequence: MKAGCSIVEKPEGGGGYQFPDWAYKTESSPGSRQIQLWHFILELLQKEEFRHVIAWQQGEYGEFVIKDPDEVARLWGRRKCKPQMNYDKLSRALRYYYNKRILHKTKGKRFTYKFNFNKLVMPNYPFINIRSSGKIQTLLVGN
The method, boiled down: as §1

The target in another experiment is ETV6 (Homo sapiens, UniProt P41212 1-452). The method, boiled down:
as §1

Chain of ETV5 (P41161 whole entry): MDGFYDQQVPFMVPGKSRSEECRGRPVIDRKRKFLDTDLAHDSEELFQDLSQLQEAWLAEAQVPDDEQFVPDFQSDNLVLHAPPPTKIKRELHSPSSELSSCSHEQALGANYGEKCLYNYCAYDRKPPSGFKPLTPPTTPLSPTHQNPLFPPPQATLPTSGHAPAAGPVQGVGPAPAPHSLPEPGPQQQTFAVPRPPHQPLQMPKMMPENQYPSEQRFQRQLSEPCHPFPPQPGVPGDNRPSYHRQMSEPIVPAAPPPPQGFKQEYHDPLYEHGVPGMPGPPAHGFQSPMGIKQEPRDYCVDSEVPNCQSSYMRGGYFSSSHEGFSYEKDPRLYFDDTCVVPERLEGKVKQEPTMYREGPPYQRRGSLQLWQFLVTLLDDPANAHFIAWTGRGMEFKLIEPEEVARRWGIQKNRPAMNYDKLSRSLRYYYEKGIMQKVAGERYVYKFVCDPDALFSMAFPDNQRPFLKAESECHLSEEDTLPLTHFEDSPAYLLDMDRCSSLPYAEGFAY
Chain of ETV6 (P41212 whole entry): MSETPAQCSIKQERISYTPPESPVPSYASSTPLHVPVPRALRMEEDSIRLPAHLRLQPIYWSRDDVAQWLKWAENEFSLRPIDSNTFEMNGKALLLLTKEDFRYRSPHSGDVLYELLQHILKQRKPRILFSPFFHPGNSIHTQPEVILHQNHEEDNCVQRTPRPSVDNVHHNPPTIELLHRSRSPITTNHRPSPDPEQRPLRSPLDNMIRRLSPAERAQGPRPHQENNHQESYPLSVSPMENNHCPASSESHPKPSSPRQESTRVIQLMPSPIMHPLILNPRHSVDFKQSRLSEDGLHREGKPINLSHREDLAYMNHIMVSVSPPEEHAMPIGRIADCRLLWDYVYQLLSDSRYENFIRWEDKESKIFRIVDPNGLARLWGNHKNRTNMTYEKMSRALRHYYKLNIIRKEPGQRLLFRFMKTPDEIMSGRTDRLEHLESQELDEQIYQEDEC

Regarding TGAAGC, the binding signal with ELK1 was 1.05 fold enrichment (6-mer frequency, TF over GST control); with EHF it was 1.04 fold enrichment (6-mer frequency, TF over GST control); in the experiment with ETV5 it was 1.01 fold enrichment (6-mer frequency, TF over GST control); with ELK4, 1.04 fold enrichment (6-mer frequency, TF over GST control); in the experiment with ERF, 1.07 fold enrichment (6-mer frequency, TF over GST control); with ETV3 it was 1 fold enrichment (6-mer frequency, TF over GST control). Also, the binding signal in the experiment with ETV6 was 1.01 fold enrichment (6-mer frequency, TF over GST control).
